Measurements from PubChem BioAssay (EPA / NIEHS).
Active and inactive are the calls of the source. How the source made its calls: active means hit-call score of the fitted dose curve at least 0.9, where 1 is the maximum; inactive means score below 0.9.

Assays:
Conditions in all cases: mRNA level, 48 h; actives raise or lower the signal
[1] = read-out: Glutamate-cysteine ligase regulatory (GCLM), GCLM (gene 2730); test: LTEA_HepaRG_GCLM: Life Technologies and Expression Analysis (LTEA) Assay for Glutamate-cysteine ligase regulatory (GCLM) using HepaRG (AID 2283500)
Method in brief: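 Endpoint is GCLM transcript level by qRT-PCR, normalized to three housekeeping genes, after 48 h chemical exposure of human HepaRG cells (0.5% DMSO vehicle, top 100 uM, half-log dilutions). Fitting was bidirectional relative to DMSO.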

[2] = read-out: Glutathione S-transferase M3 (GSTM3), GSTM3 (gene 2947); test: LTEA_HepaRG_GSTM3: Life Technologies and Expression Analysis (LTEA) Assay for Glutathione S-transferase M3 (GSTM3) using HepaRG (AID 2283501)
Method in brief: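 Differentiated HepaRG cells in serum-free induction medium were exposed in duplicate for 48 h to 8 half-log concentrations up to 100 uM in 0.5% DMSO. GSTM3 mRNA was measured by TaqMan qRT-PCR, normalized to ACTB/GAPDH/POLR2A, and fitted bidirectionally versus DMSO.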

[3] = read-out: Heat shock 70 kDa protein 1 (HSPA1A), gene 3303; test: LTEA_HepaRG_HSPA1A: Life Technologies and Expression Analysis (LTEA) Assay for Heat shock 70 kDa protein 1 (HSPA1A) using HepaRG (AID 2283502)
Method in brief: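 Cells were plated and cultured for 48 h, then switched to serum-free induction medium. Chemicals were added at eight half-log concentrations up to 100 uM for 48 h. RNA was then isolated and HSPA1A measured by qRT-PCR with bidirectional curve fitting against DMSO.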

[4] = read-out: Hypoxia-inducible factor 1-alpha (Homo sapiens) (UniProt Q16665); test: LTEA_HepaRG_HIF1A: Life Technologies and Expression Analysis (LTEA) Assay for Hypoxia-inducible factor 1 (HIF1A) Trancription factor using HepaRG (AID 2283503)
Method in brief: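 HIF1A transcript level read by qRT-PCR (ACTB, GAPDH, POLR2A normalization) after 48 h chemical exposure of HepaRG cultures. Eight half-log concentrations, top 100 uM, 0.5% DMSO vehicle, duplicates; bidirectional curve fit against DMSO baseline.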

[5] = read-out: 3-Hydroxy-3-Methylglutaryl-CoA Synthase 2 (HMGCS2), HMGCS2 (gene 3158); test: LTEA_HepaRG_HMGCS2: Life Technologies and Expression Analysis (LTEA) Assay for 3-Hydroxy-3-Methylglutaryl-CoA Synthase 2 (HMGCS2) using HepaRG (AID 2283504)
Method in brief: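 Differentiated human HepaRG cells were exposed in duplicate for 48 h in serum-free induction medium to eight concentrations (top 100 uM, half-log steps, 0.5% DMSO). HMGCS2 mRNA was quantified by TaqMan qRT-PCR, normalised to ACTB, GAPDH and POLR2A, then fitted bidirectionally against DMSO.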

HGF (gene 3082) = test: LTEA_HepaRG_HGF: Life Technologies and Expression Analysis (LTEA) Assay for Hepatocyte Growth Facto (HGF) using HepaRG (AID 2283505)
Method in brief: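 Differentiated human HepaRG cells in serum-free induction medium were exposed in duplicate for 48 h to eight concentrations (top 100 uM, half-log steps, 0.5% DMSO). HGF mRNA was quantified by qRT-PCR, normalized to ACTB, GAPDH and POLR2A.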

[6] = read-out: Insulin Like Growth Factor 1 (IGF1), IGF1 (gene 3479); test: LTEA_HepaRG_IGF1: Life Technologies and Expression Analysis (LTEA) Assay for Insulin Like Growth Factor 1 (IGF1) using HepaRG (AID 2283506)
Method in brief: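 Cells are thawed, plated and cultured 48 h, then exposed in duplicate to chemical (highest 100 uM, half-log steps, 0.5% DMSO) for another 48 h. Total RNA is analysed by Fluidigm qRT-PCR for IGF1 expression relative to vehicle.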

[7] = read-out: Insulin-like growth factor-binding protein 1 (IGFBP1), IGFBP1 (gene 3484); test: LTEA_HepaRG_IGFBP1: Life Technologies and Expression Analysis (LTEA) Assay for Insulin-like growth factor-binding protein 1 (IGFBP1) using HepaRG (AID 2283508)
Method in brief: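 Differentiated human HepaRG cells in serum-free induction medium were exposed in duplicate for 48 h to eight concentrations, top 100 uM with half-log dilutions, in 0.5% DMSO. Transcript levels came from qRT-PCR normalised to ACTB, GAPDH and POLR2A, fitted bidirectionally against DMSO.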

[8] = read-out: Interleukin 6 (IL6), IL6 (gene 3569); test: LTEA_HepaRG_IL6: Life Technologies and Expression Analysis (LTEA) Assay for Interleukin 6 (IL6) using HepaRG (AID 2283509)
Method in brief: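 qRT-PCR read-out of IL6 transcript, normalized to three housekeeping genes, after 48 h chemical exposure of HepaRG cells; 8-point half-log series, top 100 uM, 0.5% DMSO vehicle. Bidirectional curve fitting against DMSO baseline.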

[9] = read-out: Interleukin 6 Receptor (IL6R), IL6R (gene 3570); test: LTEA_HepaRG_IL6R: Life Technologies and Expression Analysis (LTEA) Assay for Interleukin 6 Receptor (IL6R) using HepaRG (AID 2283510);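 on AC50: TaqMan qRT-PCR signal normalized to ACTB GAPDH and POLR2A housekeeping genes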
Method in brief: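 Cells were thawed, plated and cultured 48 h, then medium was changed to serum-free induction medium. Chemicals were added in duplicate (100 uM top, half-log steps, 0.5% DMSO) for 48 h. Lysates were analyzed by qRT-PCR for IL6R expression.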

[10] = read-out: Potassium channel subfamily K member 1 (KCNK1), KCNK1 (gene 3775); test: LTEA_HepaRG_KCNK1: Life Technologies and Expression Analysis (LTEA) Assay for Potassium channel subfamily K member 1 (KCNK1) using HepaRG (AID 2283511)
Method in brief: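 HepaRG, 48 h exposure, 8-pt half-log series top 100 uM, 0.5% DMSO vehicle, duplicates. Readout: KCNK1 transcript by qRT-PCR (Fluidigm array), housekeeping-normalized; bidirectional curve fit relative to DMSO baseline.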

[11] = read-out: JUN Transcription Factor, JUN (gene 3725); test: LTEA_HepaRG_JUN: Life Technologies and Expression Analysis (LTEA) Assay for JUN Transcription Factor using HepaRG (AID 2283513)
Method in brief: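 Read-out is JUN transcript level by TaqMan qRT-PCR, normalized to ACTB, GAPDH and POLR2A, after 48 h chemical treatment of HepaRG cells. Concentration-response spanned eight half-log points up to 100 uM in 0.5% DMSO.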

[12] = read-out: Lipase C (LIPC), LIPC (gene 3990); test: LTEA_HepaRG_LIPC: Life Technologies and Expression Analysis (LTEA) Assay for Lipase C (LIPC) using HepaRG (AID 2283514)
Method in brief: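 HepaRG, 48 h exposure, 8-pt half-log series from 100 uM in 0.5% DMSO, duplicates. Readout: LIPC mRNA by Fluidigm qRT-PCR, housekeeping-normalized (ACTB/GAPDH/POLR2A). Gain or loss fitted bidirectionally against DMSO baseline.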

[13] = read-out: Lipoprotein lipase (LPL), LPL (gene 4023); test: LTEA_HepaRG_LPL: Life Technologies and Expression Analysis (LTEA) Assay for Lipoprotein lipase (LPL) using HepaRG (AID 2283515)
Method in brief: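 HepaRG, 48 h exposure, 8-pt half-log dilutions from 100 uM, 0.5% DMSO vehicle, duplicates; qRT-PCR (Fluidigm array) of LPL mRNA vs housekeeping genes; bidirectional curve fit relative to DMSO baseline.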

[14] = read-out: MicroRNA 122 (MIR122), gene 406906; test: LTEA_HepaRG_MIR122: Life Technologies and Expression Analysis (LTEA) Assay for MicroRNA 122 (MIR122) using HepaRG (AID 2283516); further: the transcript read is the microRNA miR-122
Method in brief: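 Human liver HepaRG cultures receive test chemicals for 48 h at eight half-log concentrations from 100 uM. Expression is quantified by qRT-PCR with ACTB/GAPDH/POLR2A normalization and fitted bidirectionally against 0.5% DMSO.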

MYC, MYC (gene 4609) = test: LTEA_HepaRG_MYC: Life Technologies and Expression Analysis (LTEA) Assay for MYC using HepaRG (AID 2283518)
Method in brief: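 Differentiated human HepaRG cells, plated 48 h then switched to serum-free induction medium, were exposed in duplicate for 48 h to 8-point half-log series up to 100 uM in 0.5% DMSO. MYC mRNA measured by qRT-PCR, normalized to ACTB/GAPDH/POLR2A.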

[15] = read-out: matrix metalloproteinase-3 (MMP3), MMP3 (gene 4314); test: LTEA_HepaRG_MMP3: Life Technologies and Expression Analysis (LTEA) Assay for matrix metalloproteinase-3 (MMP3) using HepaRG (AID 2283519)
Method in brief: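 qRT-PCR read-out of MMP3 mRNA (normalised to three housekeeping genes) in HepaRG liver cells after 48 h chemical exposure; 8-point half-log series, top 100 uM, 0.5% DMSO vehicle. Bidirectional curve fitting against DMSO baseline.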

[16] = read-out: Paternally Expressed 10 (PEG10), PEG10 (gene 23089); test: LTEA_HepaRG_PEG10: Life Technologies and Expression Analysis (LTEA) Assay for Paternally Expressed 10 (PEG10) using HepaRG (AID 2283520);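 on AC50: PEG10 transcript by qRT-PCR normalised to ACTB GAPDH and POLR2A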
Method in brief: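 Human HepaRG cultures are dosed for 48 h across an eight-point half-log series starting at 100 uM, with 0.5% DMSO as vehicle and baseline. Gain or loss of PEG10 transcript is measured by qRT-PCR and fitted in both directions.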

[17] = read-out: Nuclear factor NF-kappa-B p105 subunit (Homo sapiens) (UniProt P19838); test: LTEA_HepaRG_NFKB1: Life Technologies and Expression Analysis (LTEA) Assay for Nuclear Factor Kappa B Subunit 1 (NFKB1) using HepaRG (AID 2283521)
Method in brief: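 Differentiated human HepaRG cells in serum-free induction medium with 0.5% DMSO were exposed for 48 h to eight half-log concentrations, top 100 uM, in duplicate. NFKB1 mRNA measured by Fluidigm TaqMan qRT-PCR, normalised to ACTB, GAPDH and POLR2A; bidirectional fit versus DMSO.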

[18] = read-out: Protein phosphatase 2A (PPP2R4), PTPA (gene 5524); test: LTEA_HepaRG_PPP2R4: Life Technologies and Expression Analysis (LTEA) Assay for Protein phosphatase 2A (PPP2R4) using HepaRG (AID 2283522)
Method in brief: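 Cells were plated, cultured 48 h, switched to serum-free induction medium, then dosed for 48 h (8 points, max 100 uM, 0.5% DMSO). RNA was isolated and PPP2R4 expression measured by TaqMan qRT-PCR.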

Measured: AC50

Sequence of Nuclear factor NF-kappa-B p105 subunit (Homo sapiens) (P19838 whole entry, looked up): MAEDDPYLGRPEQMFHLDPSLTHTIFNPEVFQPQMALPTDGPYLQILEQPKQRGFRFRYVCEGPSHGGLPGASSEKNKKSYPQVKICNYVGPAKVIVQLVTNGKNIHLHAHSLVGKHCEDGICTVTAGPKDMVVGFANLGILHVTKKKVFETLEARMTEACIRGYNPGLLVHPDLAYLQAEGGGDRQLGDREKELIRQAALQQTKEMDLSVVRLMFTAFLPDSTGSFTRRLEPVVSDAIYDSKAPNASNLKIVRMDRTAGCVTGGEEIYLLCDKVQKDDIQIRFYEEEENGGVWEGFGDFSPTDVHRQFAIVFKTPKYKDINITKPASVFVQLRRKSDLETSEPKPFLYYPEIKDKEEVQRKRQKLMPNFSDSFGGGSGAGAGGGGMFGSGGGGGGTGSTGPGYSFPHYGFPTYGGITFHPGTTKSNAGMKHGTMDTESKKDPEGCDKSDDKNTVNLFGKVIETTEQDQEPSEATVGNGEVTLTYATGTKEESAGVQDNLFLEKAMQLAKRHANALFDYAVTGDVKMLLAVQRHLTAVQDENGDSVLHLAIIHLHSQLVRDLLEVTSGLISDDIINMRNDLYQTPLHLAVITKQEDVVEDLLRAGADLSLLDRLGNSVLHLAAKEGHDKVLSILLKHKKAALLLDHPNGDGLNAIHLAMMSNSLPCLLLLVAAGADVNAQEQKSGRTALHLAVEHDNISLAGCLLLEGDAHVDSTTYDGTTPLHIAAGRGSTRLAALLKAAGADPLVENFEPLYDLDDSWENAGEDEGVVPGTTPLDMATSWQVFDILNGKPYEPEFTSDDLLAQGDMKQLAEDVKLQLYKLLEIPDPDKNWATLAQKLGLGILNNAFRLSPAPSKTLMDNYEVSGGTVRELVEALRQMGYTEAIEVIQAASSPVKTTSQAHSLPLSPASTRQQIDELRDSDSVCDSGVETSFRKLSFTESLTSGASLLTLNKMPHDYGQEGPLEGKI
Sequence of Hypoxia-inducible factor 1-alpha (Homo sapiens) (Q16665 whole entry, looked up): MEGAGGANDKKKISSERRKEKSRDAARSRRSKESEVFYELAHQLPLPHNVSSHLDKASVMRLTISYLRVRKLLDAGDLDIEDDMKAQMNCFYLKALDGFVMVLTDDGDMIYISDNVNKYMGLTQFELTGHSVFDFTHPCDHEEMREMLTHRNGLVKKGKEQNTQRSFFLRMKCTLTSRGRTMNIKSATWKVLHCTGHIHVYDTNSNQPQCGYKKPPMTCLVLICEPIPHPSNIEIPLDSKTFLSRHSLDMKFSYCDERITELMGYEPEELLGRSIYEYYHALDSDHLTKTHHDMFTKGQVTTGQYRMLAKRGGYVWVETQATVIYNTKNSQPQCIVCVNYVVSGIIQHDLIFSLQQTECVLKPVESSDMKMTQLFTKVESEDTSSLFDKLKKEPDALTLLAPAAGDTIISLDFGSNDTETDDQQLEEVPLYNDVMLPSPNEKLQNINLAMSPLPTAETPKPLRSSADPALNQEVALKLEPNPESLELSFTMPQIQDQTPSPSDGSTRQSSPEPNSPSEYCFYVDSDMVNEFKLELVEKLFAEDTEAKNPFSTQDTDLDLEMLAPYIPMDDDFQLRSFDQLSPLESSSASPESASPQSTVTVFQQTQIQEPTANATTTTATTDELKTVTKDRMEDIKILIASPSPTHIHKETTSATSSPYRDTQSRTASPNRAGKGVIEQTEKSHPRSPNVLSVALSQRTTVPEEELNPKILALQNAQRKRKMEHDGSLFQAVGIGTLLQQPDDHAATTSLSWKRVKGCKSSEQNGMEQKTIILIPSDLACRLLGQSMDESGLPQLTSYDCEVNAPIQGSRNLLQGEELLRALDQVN

O=C1C2(Cl)C3(Cl)C4(Cl)C(Cl)(Cl)C5(Cl)C3(Cl)C1(Cl)C5(Cl)C24Cl (stereo not given)
active: [1] 88.5 µM | [3] 91.9 µM | [4] 92.5 µM | [5] 24.2 µM | [6] 23.8 µM | [7] 84 µM | [8] 91.7 µM | [9] 90.8 µM | [11] 91.1 µM | [13] 91.9 µM | [14] 93.8 µM | MYC, MYC (gene 4609) 24.9 µM | [16] 93.4 µM | [18] 15.8 µM
inactive: [2] | HGF (gene 3082) | [10] | [12] | [15] | [17]

O=[N+]([O-])c1ccc(O)c([N+](=O)[O-])c1
inactive: [3] | HGF (gene 3082) | [10] | [11] | [13] | [15]
active: [1] 12.2 µM | [2] 12.7 µM | [4] 44.8 µM | [5] 22.9 µM | [6] 27.9 µM | [7] 13.3 µM | [8] 60.3 µM | [9] 17.7 µM | [12] 12 µM | [14] 23.1 µM | MYC, MYC (gene 4609) 89.6 µM | [16] 13.2 µM | [17] 13 µM | [18] 13.1 µM

O=c1[nH]c(=O)[nH]c(=O)[nH]1
inactive: all assays above

CC(C)(c1ccccc1)c1ccc(O)c(C(C)(C)c2ccccc2)c1
active: [1] 50 µM | [3] 50 µM | [4] 90.2 µM | [5] 71.5 µM | [6] 50 µM | [12] 61.7 µM | [14] 78 µM | MYC, MYC (gene 4609) 50 µM
inactive: all other assays above
